Assay outcomes as filed in PubChem BioAssay.
Shown are actives, neighbours in structure and some others; about 1.1% of the full set was active somewhere.
RPL19A-GFP yeast: yeast TOR pathway RPL19A-GFP modulation; S. cerevisiae RPL19A-GFP strain, flow cytometry, 3 h; hits give low values; percent response vs DMSO, % at 10 µM; hit rate 0.3% among 330,000;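 active = percent response vs DMSO below 50%; inconclusive = fewer than 70 events counted for the yeast strain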;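 note: median channel GFP fluorescence of the barcoded RPL19A-GFP strain; ratio of sample median GFP to plate DMSO average so 100% = DMSO; lower means less RPL19A-GFP as with rapamycin TOR inhibition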
CIT2-GFP yeast: yeast TOR pathway CIT2-GFP modulation; S. cerevisiae CIT2-GFP strain, flow cytometry, 3 h; 100 means same as DMSO wells; GFP response vs DMSO, % at 10 µM; hit rate 0.065% among 320,000; AID 2029;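 active = GFP response relative to DMSO above a set limit, near the screen mean plus 3 SD, cut at about 150% in these data; inconclusive = Fewer than 70 cells measured for a yeast strain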;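 note: ratio of well median GFP fluorescence to mean of DMSO wells on the plate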
MEP2-GFP yeast: alters MEP2-GFP fluorescence in TOR pathway yeast screen. S. cerevisiae MEP2-GFP strain, flow cytometry GFP, 3 h; 100% = DMSO control level. GFP response vs DMSO, % at 10 µM. hit rate 0.51% among 330,000. AID 2016;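 active = GFP response versus DMSO above a set limit, roughly screen mean plus 3 SD, cut at about 180% in these data; inconclusive = fewer than 70 cells counted for a yeast strain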;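 note: median GFP fluorescence of the barcode-gated MEP2-GFP cells per well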
VLA-4 inh: inhibition in a human VLA-4 binding assay | hit rate 0.2% among 330,000 | VLA-4 expressing cells, ligand binding flow cytometry | inhibition, % (about 7 µM as worked out from the volumes in the protocol); in the data active = inhibition above about 50%
AGP1-GFP MLPCN: modulators of TOR pathway AGP1-GFP in S. cerevisiae. S. cerevisiae AGP1-GFP multiplex flow cytometry, 3 h; GFP as percent of DMSO wells. GFP response vs DMSO, % at 10 µM. hit rate 0.02% among 320,000. AID 2066;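 active = GFP response relative to DMSO above a set limit, near screen average plus 3 SD, cut at about 150% in these data; inconclusive = fewer than 70 cells counted for the yeast strain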;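 note: median GFP channel fluorescence of the gated AGP1 strain per well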
LAP4 TOR yeast: alters LAP4-GFP fluorescence in TOR pathway yeast screen | S. cerevisiae LAP4-GFP multiplex, flow cytometry GFP, 3 h; median GFP as percent of DMSO wells | GFP response vs DMSO, % at 10 µM | hit rate 0.34% among 320,000;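 active = GFP response vs DMSO above a set limit, about the screen mean plus 3 SD, cut at about 150% in these data; inconclusive = under 70 cell events counted for the yeast strain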
* hit, by the source's call; [ ] = dose if it differs, or a comment.

Results for CC1=CC(=O)C2=C(C)C[C@H](O)[C@@H]3[C@H](OC(=O)[C@H]3C)[C@@H]12 ?
RPL19A-GFP yeast: 42.8*[may fluoresce violet]; CIT2-GFP yeast: inconclusive; MEP2-GFP yeast: 195.9*[may fluoresce violet]; VLA-4 inh: 14.6; AGP1-GFP MLPCN: inconclusive; LAP4 TOR yeast: 96.8

What do the screens show for `CC1CCCN(C(=O)CCl)C1` (stereo not given)?
RPL19A-GFP yeast: 101.5; CIT2-GFP yeast: 99.7; MEP2-GFP yeast: 102.6; VLA-4 inh: 56.4*; AGP1-GFP MLPCN: 100.2; LAP4 TOR yeast: 97.6

How did O=C1NC(=O)N(CCC2=CCCCC2)C(=O)/C1=C/c1ccc(O)cc1 do in these assays?
RPL19A-GFP yeast: 101.4; CIT2-GFP yeast: 95.7; MEP2-GFP yeast: 97.4; VLA-4 inh: 12.6; AGP1-GFP MLPCN: 97.2; LAP4 TOR yeast: 92.8

How did CCOC(=O)c1c(C)n(C(C)C)c2ccc(OC)cc12 do in these assays?
RPL19A-GFP yeast: 104.0; CIT2-GFP yeast: 101.0; MEP2-GFP yeast: 100.5; VLA-4 inh: 1.2; AGP1-GFP MLPCN: 98.8; LAP4 TOR yeast: 98.2

What do the screens show for `CN1C(=O)NC(=O)/C(=C/c2ccc([N+](=O)[O-])o2)C1=O`?
RPL19A-GFP yeast: 89.4; CIT2-GFP yeast: 90.8; MEP2-GFP yeast: 95.7; VLA-4 inh: 0.4; AGP1-GFP MLPCN: 106.7; LAP4 TOR yeast: 110.6

What do the screens show for `Nc1cc(C(=O)Nc2ccc(Cl)cc2)ccc1N1CC2CC(C1)c1cccc(=O)n1C2` (stereo not given)?
RPL19A-GFP yeast: 40.2*[may fluoresce violet]; CIT2-GFP yeast: inconclusive; MEP2-GFP yeast: 251.3*[may fluoresce violet]; VLA-4 inh: 8.1; AGP1-GFP MLPCN: inconclusive; LAP4 TOR yeast: 46.4

Results for CCCC1C(C#N)=C(N)Oc2c1c(=O)oc1ccccc21 (stereo not given) ?
RPL19A-GFP yeast: inconclusive; CIT2-GFP yeast: inconclusive; MEP2-GFP yeast: 414.6*[may fluoresce red and violet]; VLA-4 inh: 1.1; AGP1-GFP MLPCN: inconclusive; LAP4 TOR yeast: inconclusive

Results for N#CC(C#N)=Cc1ccc(N2CCCC2)cc1 ?
RPL19A-GFP yeast: 47.4*; CIT2-GFP yeast: 67.9; MEP2-GFP yeast: 151.1; VLA-4 inh: 2.7; AGP1-GFP MLPCN: 73.1; LAP4 TOR yeast: 101.4

How did O=C1Nc2ccccc2C(c2ccccc2)=NC1O (stereo not given) do in these assays?
RPL19A-GFP yeast: 100.9; CIT2-GFP yeast: 104.2; MEP2-GFP yeast: 103.0; VLA-4 inh: -419.7; AGP1-GFP MLPCN: 102.2; LAP4 TOR yeast: 101.8

How did Cc1ccc(N=C(/N=C(\N)N[N+](=O)[O-])Nc2ccc(C)cc2)cc1 do in these assays?
RPL19A-GFP yeast: 93.8; CIT2-GFP yeast: 94.0; MEP2-GFP yeast: 98.0; VLA-4 inh: -2.0; AGP1-GFP MLPCN: 96.3; LAP4 TOR yeast: 98.4

How did CN(C)C(=O)Oc1ccc2c(c1)O/C(=C\c1cccc([N+](=O)[O-])c1)C2=O do in these assays?
RPL19A-GFP yeast: 101.4; CIT2-GFP yeast: 92.7; MEP2-GFP yeast: 102.6; VLA-4 inh: 7.2; AGP1-GFP MLPCN: 89.0; LAP4 TOR yeast: 93.1

Results for C=CCn1c(O)c(C(C)=NCC2CCCO2)c(=O)[nH]c1=O (stereo not given) ?
RPL19A-GFP yeast: 96.2; CIT2-GFP yeast: 88.2; MEP2-GFP yeast: 103.0; VLA-4 inh: 0.5; AGP1-GFP MLPCN: 103.3; LAP4 TOR yeast: 101.9

Results for O=C1NC(=O)N(c2ccccc2)C(=O)/C1=C\c1ccc([N+](=O)[O-])o1 ?
RPL19A-GFP yeast: 101.8; CIT2-GFP yeast: 138.9; MEP2-GFP yeast: 135.3; VLA-4 inh: 10.6; AGP1-GFP MLPCN: 119.8; LAP4 TOR yeast: 153.4*

What do the screens show for `O=C(Nc1ccc(Cl)cc1)N1CC2CC(C1)c1cccc(=O)n1C2` (stereo not given)?
RPL19A-GFP yeast: 100.4; CIT2-GFP yeast: 95.6; MEP2-GFP yeast: 96.2; VLA-4 inh: 23.4; AGP1-GFP MLPCN: 104.0; LAP4 TOR yeast: 94.8

Results for COc1ccc(N=Nc2c(O)[nH]c(=S)[nH]c2=O)cc1 ?
RPL19A-GFP yeast: 19.7*[may fluoresce violet]; CIT2-GFP yeast: inconclusive; MEP2-GFP yeast: 90.1; VLA-4 inh: -22.0; AGP1-GFP MLPCN: inconclusive; LAP4 TOR yeast: 161.8*[may fluoresce violet]

Results for O=C1NC(=O)N(CCC2=CCCCC2)C(=O)/C1=C/c1cccs1 ?
RPL19A-GFP yeast: 92.4; CIT2-GFP yeast: 66.7; MEP2-GFP yeast: 84.2; VLA-4 inh: 0.0; AGP1-GFP MLPCN: 82.7; LAP4 TOR yeast: 184.9*

How did O=C(COC(=O)Cc1ccccc1)Nc1ncc(Cl)cc1Cl do in these assays?
CIT2-GFP yeast: inconclusive; MEP2-GFP yeast: 283.6*[may fluoresce violet]; VLA-4 inh: 17.9; AGP1-GFP MLPCN: 26.8; LAP4 TOR yeast: 92.1
